# Giardia killer: Giardia lamblia killing; 340,000 compounds, 0.15% hits; Giardia lamblia trophozoite viability; AID 540267; activity change, % at 7.66 µM, hits read low; in the data active = activity change below about -80%; inconclusive = between about -30% and that limit;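 note: parasites exposed to compound for two days anaerobically before the ATP read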
#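 Viability, read as ATP luminescence: trophozoites at 100 cells/well, compound added, 48 hrs anaerobic at 37 deg C, then 15-30 min room-temperature development before reading.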
# IL-1B inflam inh: inflammasome signaling inhibition, IL-1 beta readout; THP-1 LPS/ATP IL-1B secretion, AlphaLISA, 16 h; active compounds read low; 360,000 compounds, 4.7% hits; AID 743279; activity change, % at 57.5 µM; in the data active = activity change below about -50%; inconclusive = mostly about -30% to -49%
#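 THP-1 cells pretreated 1 hr with compounds (up to 57.5 uM final), then stimulated with LPS (250 ng/mL final) plus ATP (1.25 mM final); secreted IL-1B measured by AlphaLISA after 16 hr, decreased signal indicating inhibition.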
# TDP1 cell CPT: growth inhibition of DT40 Tdp1-/-;hTDP1 cells with camptothecin (screen for TDP1 inhibitors); Potency, µM (doses to about 46.2 µM), hits mostly inhibitors; AID 686979; chicken DT40 Tdp1-/-;hTDP1 cells + 20 nM CPT, ATP luminescence, 48 h; 420,000 compounds, 12% hits; note: nearly all actives have a fitted effect of over 55% in size
#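 Chicken DT40 Tdp1-/- cells stably complemented with human TDP1 were seeded at 400 cells/well in medium containing 20 nM camptothecin, exposed to pin-transferred compounds, and grown at 37 °C for at least 48 hr. Viability was read as ATP luminescence.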
# TDP1 block: TDP1 (human) enzyme inhibition; recombinant TDP1, AlphaScreen DNA substrate cleavage; Potency, µM (doses to about 130 µM), hits mostly inhibitors; 350,000 compounds, 0.28% hits; Q9NUW8; note: nearly all actives have a fitted effect of over 40% in size
# Target sequence (Q9NUW8 whole entry, looked up): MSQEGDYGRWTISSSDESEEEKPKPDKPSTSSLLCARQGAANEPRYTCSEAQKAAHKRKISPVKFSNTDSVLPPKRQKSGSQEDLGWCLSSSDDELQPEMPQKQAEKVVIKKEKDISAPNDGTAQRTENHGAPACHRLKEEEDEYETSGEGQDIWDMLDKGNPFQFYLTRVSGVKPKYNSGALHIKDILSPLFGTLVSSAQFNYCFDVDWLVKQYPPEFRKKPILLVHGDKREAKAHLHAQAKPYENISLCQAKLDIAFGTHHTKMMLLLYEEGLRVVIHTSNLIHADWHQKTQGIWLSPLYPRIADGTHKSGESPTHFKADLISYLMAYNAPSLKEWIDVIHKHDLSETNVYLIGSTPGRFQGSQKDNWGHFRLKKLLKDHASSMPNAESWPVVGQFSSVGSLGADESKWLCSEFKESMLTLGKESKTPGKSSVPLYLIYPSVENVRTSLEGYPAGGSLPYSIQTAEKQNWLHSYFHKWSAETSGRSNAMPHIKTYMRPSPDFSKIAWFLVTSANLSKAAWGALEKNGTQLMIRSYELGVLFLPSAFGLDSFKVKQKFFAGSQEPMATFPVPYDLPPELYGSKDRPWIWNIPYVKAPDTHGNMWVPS
#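 Signal: AlphaScreen proximity between streptavidin donor and anti-FITC acceptor beads on intact substrate. Reaction: Tdp1 1 nM, substrate 15 nM final, 5 min RT after 15 min compound preincubation.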
# DT40 TDP1 no CPT: qHTS for Inhibitors of human tyrosyl-DNA phosphodiesterase 1 (TDP1): qHTS in cells in absence of CPT; AID 686978, 2013; Potency, µM (series often up to 46.2 µM), actives largely listed as inhibitors; 420,000 compounds, 15% hits; DT40 Tdp1-/- hTDP1 cells, no CPT, ATP luminescence, 48 h; note: nearly all actives have a fitted effect of over 55% in size
#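 Seeded 400 DT40-hTDP1 cells/well (vehicle DMSO, no 20 nM CPT); pinned compounds; ≥48 hr at 37 °C; CellTiter-Glo luminescence as viability measure.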
# ELG1 DNA repair: blocks ELG1-dependent DNA repair in HEK293T cells. 330,000 compounds, 2.3% hits. HEK293T ELG1-luciferase reporter, luminescence, 16 h; DNA damage induced by 5-fluorouridine. AID 504467. Potency, µM (titrated, usually from 46.1 µM), usual class: inhibitors; note: nearly all actives have a fitted effect of over 55% in size
#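 Quantitative HTS, concentration-response format. 2,000 cells/well co-treated with 5-fluorouridine and compound, 16 hr in 5% CO2 at 37 °C; ONE-Glo luminescence read after 30 min.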
# Hits are given with their value; i = inactive; ? = inconclusive; nt = no result shown; [ ] = another dose, or the depositor's remark. This is a sample that favours compounds with a hit; in the whole collection about 19% have one here. Unless noted, calls come from the whole dose curve; as a rule, active = well fitted curve in the direction sought with a large enough effect; inconclusive = small, poorly fitted or top-dose-only effect, or another doubt; inactive = no such curve, though single readings can be large; an effect the other way counts as inactive or inconclusive.
SMILES,Giardia killer,IL-1B inflam inh,TDP1 cell CPT,TDP1 block,DT40 TDP1 no CPT,ELG1 DNA repair
Cc1ccc(N2CC(C)Cn3c2nc2c3c(=O)n(CC(=O)OCc3ccccc3)c(=O)n2C)cc1C (centres undefined),i,i,11.2µM,i,17.8µM,?
Cc1ccn2c(NC(=O)C(C)(C)Oc3ccc(Cl)cc3)c(-c3cccs3)nc2c1,i,?,?,i,18.4µM,?
COC(=O)C1CCN(Cc2ccc3c(c2)CN(C(=O)c2ncc(C)[nH]2)CCO3)CC1,nt,nt,i[9.04 µM],nt,i,nt
Cc1ccc(NC(=O)C(C)Sc2nc3c(c(=O)[nH]2)CCCC3)cc1Cl (centres undefined),nt,nt,?,i,?,nt
O=C(c1ccccc1[N+](=O)[O-])n1cnc2ccccc21,i,i,i,i,i,i
CSc1ncccc1C(=O)OCC(=O)N1CC(=O)Nc2ccccc21,i,i,i,i,i,i
CCCn1c(C2CCCN2c2nc(-c3ccc(C)cc3)cs2)nc2ccccc21 (centres undefined),i,i,?,nt,?,?
CCOC(=O)c1ccc(NC(=O)c2cc3sccc3n2Cc2ccc(Cl)cc2)cc1,nt,nt,21µM,i,18µM,nt
Cc1cccc2sc(NC(=O)CSCc3ccccc3)nc12,i,i,?,i,i,i
NC(CCc1ccccc1)c1csc(NC(=O)Nc2cccc(Cl)c2)n1 (centres undefined),nt,-61,26µM,nt,23µM,nt
O=C1OC[C@H]2CCCN2C(=O)[C@@H](CC(=O)N(CCO)Cc2ccccc2)C/C=C\CC[C@H]1Cc1ccc(F)cc1,i,?,16µM,i,21µM,?
Cc1cc(N2CCC(C)CC2)nc(-c2ccccc2O)n1,i,i,i,?,i,i
O=Cc1cccc(C=O)c1,nt,nt,i,nt,i,nt
O=C(Nc1ccc(Cl)cc1)c1ccc2oc(=O)n(Cc3ccccc3)c2c1,nt,nt,?,i,?,nt
Cc1nc(N)sc1C(=O)N/N=C/c1c[nH]c2ccccc12,i,-55,?,i,?,?
COc1ccc(CNC(=O)C(=O)NCC(c2cccnc2)N2CCN(c3ccccc3)CC2)cc1 (centres undefined),nt,nt,16.4µM,i,13µM,nt
COc1cc(/C=N/NC(=O)c2c(-c3c(Cl)cccc3Cl)noc2C)ccc1OCC(N)=O,i,i,i,i,i,i
COc1ccc(NC(=S)N(CCc2c(C)[nH]c3ccc(C)cc23)Cc2ccco2)cc1,i,i,?,i,?,?
CCc1cc2c(=O)nc3n(c2s1)Cc1ccccc1/C3=C(/O)c1ccc(F)cc1,nt,nt,nt,i,nt,i
O=C(COc1nsnc1N1CCOCC1)Nc1ccc([N+](=O)[O-])cc1,?,i,29µM,i[0.0935 µM],23µM,i
CCSc1nc2c(c(=O)n(C)c(=O)n2C)n1Cc1ccc(Cl)cc1,i,i,20.6µM,nt,18.4µM,nt
CCN(C(=O)CCc1nc(-c2ccc(OC)cc2)no1)c1cc(OC)ccc1OC,i,i,?,i,?,16µM
O=S(=O)(Nc1cccnc1)c1cccc2ccccc12,i,nt,nt,i,nt,nt
CCOC(=O)c1cc(-c2ccccc2)n(CC(=O)NCc2ccccc2)c1C,nt,nt,?,i,?,nt
COc1cccc(NC(=O)c2oc3ccc(S(=O)(=O)N4CCCCCC4)cc3c2C)c1,nt,nt,18.4µM,i,18.4µM,nt
SMILES,Giardia killer,IL-1B inflam inh,TDP1 cell CPT,TDP1 block,DT40 TDP1 no CPT,ELG1 DNA repair
CC1CCC(CC(=O)O)(C(=O)O)CC1 (centres undefined),i,i,i,nt,i,nt
CCc1cccc(C)c1NC(=O)C(CC)Sc1nncn2c1cc1occc12 (centres undefined),nt,nt,20.6µM,i,20.6µM,nt
C=CCOC(=O)C1=C[C@@H](c2coc3ccccc3c2=O)C[C@@H](OCc2ccc(CO)cc2)O1,i,i,?,i,?,i
Cc1ccc(-c2nc3ccc(C)cn3c2Cc2ccccc2C(F)(F)F)cc1,nt,i,29µM,nt,?,nt
Cn1ncc(C#N)c1/N=C/N(Cc1ccccc1)Cc1ccccc1,i,i,15µM,i,?,?
Cn1ncc(Cl)c1C(=O)NCc1ccc2c(c1)OCO2,i,i,?,i,?,i
CC(NC(=O)COC(=O)c1cc(NS(=O)(=O)c2ccc(Cl)c([N+](=O)[O-])c2)ccc1O)C1CC2CCC1C2 (centres undefined),i,-107.4,?,i,?,?
C[C@@]12CCC[C@H]1C1CC[C@H]3C[C@H](O)CC[C@]3(C)C1CC2 (some centres undefined),nt,nt,i,i,i,nt
O=C(COC(=O)COc1ccccc1)NCCC1=CCCCC1,i,i,i,i,i,i
Cc1ccc(-c2nc3ccccc3nc2-c2ccccc2)cc1,i,i,?,79µM,15µM,i
N#Cc1cccc(NC(=O)N2CC3(CCN(C(=O)c4ccco4)CC3)C2)c1,nt,nt,i,nt,i,nt
O=C1CC(c2cc(Br)ccc2F)c2cc3c(cc2N1)CCC3 (centres undefined),i,i,2.9µM,i,2.6µM,?
CC(=O)OCC1=C(C(=O)O)N2C(=O)[C@@H](NC(=O)Cc3ccccc3)[C@H]2SC1,i,i,?,nt,i,nt
O=C(CCl)Nc1cc(-c2ccccc2)nn1-c1ccccc1,i,-105.2,5.17µM,i,3.26µM,?
COc1ccc(OCC(=O)NCc2ccc3c(c2)CCN3C(=O)c2cccc(C)c2)cc1,nt,nt,1.8µM,i,1.8µM,nt
O=C(NCC1CCCO1)c1ccc(Oc2ccc([N+](=O)[O-])cc2Cl)cc1 (centres undefined),?,i,i,i,i,?
Cc1ccc2c(c1)N(C(=O)CCC(=O)N1CCN(c3cccc(C)c3C)CC1)CCO2,i,i,16µM,nt,18µM,i
CC(=O)Nc1ccc(NC(=O)C2Cc3c(-c4cccc(NC(C)=O)c4)ccnc3O2)cc1 (centres undefined),nt,i,i,nt,i,nt
O=c1ccsn1Cc1ccccc1,i,-100.7,0.291µM,i,0.651µM,i
CCN(CC)C(=O)CSc1nnc2[nH]c(=O)cc(C)n12,nt,nt,i,i,i,nt
O=C(NCCCN1CCN(c2ccc(F)cc2)CC1)c1ccc2nc(Cc3ccccc3)oc2c1,nt,nt,13µM,i,20.6µM,nt
COc1ccc2[nH]c(C)c(CCN(Cc3cccs3)C(=S)Nc3ccc(F)cc3)c2c1,i,i,?,i,?,i
Cc1ccnc(NS(=O)(=O)c2ccc(NC(=O)c3cc(=O)c4ccc(C)c(C)c4o3)cc2)n1,nt,nt,i,i,?,nt
CN(C)c1ccc(/C=C/c2cccc3ccccc23)cc1,nt,nt,i,nt,?,nt
CC(C)CC(c1nnnn1C1CCCC1)N1CCC(C(N)=O)CC1 (centres undefined),i,i,i,i,i,i

# Source: PubChem BioAssay
